Measured potencies and affinities stand elsewhere.
Biological target: Potassium voltage-gated channel subfamily KQT member 1 (Homo sapiens) (UniProt P51787)
Experiment: KCNQ1 potentiation selectivity check – automated patch clamp, KCNQ1-CHO cells, selectivity assay for KCNQ2 activator project, dose response (AID 493044)
Details: automated patch clamp current (IonWorks); series mostly up to 30 µM; potentiation, negative = inhibition: at the top concentration;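 active = potentiation or inhibition of the KCNQ1 potassium channel at some dose, with a concentration-response curve obtained; inactive = no effect at any dose, or no curve obtained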

Sequence of Potassium voltage-gated channel subfamily KQT member 1 (Homo sapiens) (P51787 whole entry, looked up): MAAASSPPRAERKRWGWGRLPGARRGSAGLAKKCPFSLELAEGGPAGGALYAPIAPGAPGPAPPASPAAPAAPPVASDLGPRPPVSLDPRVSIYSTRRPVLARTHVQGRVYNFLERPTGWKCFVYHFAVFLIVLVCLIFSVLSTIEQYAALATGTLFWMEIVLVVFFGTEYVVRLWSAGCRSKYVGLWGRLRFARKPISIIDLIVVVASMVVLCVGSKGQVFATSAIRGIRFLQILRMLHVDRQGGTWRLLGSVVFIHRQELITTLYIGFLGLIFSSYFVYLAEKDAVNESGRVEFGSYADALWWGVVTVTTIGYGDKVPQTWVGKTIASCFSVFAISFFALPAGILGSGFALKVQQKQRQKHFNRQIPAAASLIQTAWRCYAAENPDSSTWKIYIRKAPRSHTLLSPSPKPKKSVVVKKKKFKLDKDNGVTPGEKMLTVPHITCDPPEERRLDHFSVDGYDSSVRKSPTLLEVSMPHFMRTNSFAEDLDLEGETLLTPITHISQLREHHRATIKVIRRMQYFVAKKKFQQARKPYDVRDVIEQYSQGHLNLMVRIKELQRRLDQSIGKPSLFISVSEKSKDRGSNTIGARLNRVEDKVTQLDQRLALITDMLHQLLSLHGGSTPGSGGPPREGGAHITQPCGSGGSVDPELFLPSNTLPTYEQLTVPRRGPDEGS

potentiation, negative = inhibition, inactive:
Cc1cccc(C)c1NC(=O)C1CC2CCC1C2 (centres undefined) -20.5
CCCCC(=O)Nc1c(C)cc(C)cc1Cl -35
Cc1cc(C)c(NC(=O)C2CC3CCC2C3)c(C)c1 (centres undefined) -27
Cc1cc(C)c(NC(=O)CC(C)(C)C)c(Cl)c1 -11.5
